Source: PubChem (Johns Hopkins Ion Channel Center)
Sampled rows, rich in hits. Any-hit rate of the full collection: about 1.6%.
KCNQ2 enhance: enhances the rat KCNQ2 potassium channel; O88943; CHO-K1 KCNQ2, FluxOR thallium flux fluorescence; stronger effect = higher value; B-score at 10 µM; 310,000 tested, 0.54% active;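 active = fluorescence ratio B-score at least 3 SD of library B-scores, with initial fluorescence B-score within 3 of them, cut at about 5.3 in these data; same plate scores as AID 2156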;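 also: B-score of peak minus minimum over baseline fluorescence ratio after K+ and Tl+ stimulus; positive B-score means potentiation of KCNQ2 with more thallium influx and brighter signal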
KCNQ2 block: inhibitors of rat KCNQ2 potassium channel. O88943. CHO-K1 KCNQ2, FluxOR thallium flux, 20 min; stronger effect = lower value. B-score at 10 µM. 310,000 tested, 1.1% active. AID 2156;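 active = fluorescence ratio B-score at most minus 3 library SDs, with starting brightness B-score within 2 library SDs, cut at about -5.5 in these data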
KCNQ2 block conf: rat KCNQ2 channel inhibition, confirmatory screen | KCNQ2-expressing cells, thallium flux; stronger effect = lower value | AID 493025 | 1,000 tested, 57% active | shares compounds with KCNQ2 block | activity change, negative = inhibition, % at 10 µM;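 also: 0% = vehicle wells and values are ratio percent relative to vehicle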
KCNQ1 spec: selectivity of KCNQ2 inhibitors against human KCNQ1. KCNQ1-expressing cells, FluxOR thallium flux fluorescence; stronger effect = lower value. 1,000 tested, 15% active. activity change, negative = inhibition, % at 10 µM. AID 493026. shares compounds with KCNQ2 block;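 active = activity change at least 3 SD of negative controls below their mean in both duplicate wells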;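 also: CHO cells stably transfected with KCNQ1 and depolarized by potassium stimulus; peak minus minimum fluorescence over baseline after thallium addition; 0% = vehicle negative control and -100% = blank without thallium stimulus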
CHO parental ctr: counter-screen for KCNQ2 inhibitors: effect in parental CHO cells; shares compounds with KCNQ2 block; 1,000 tested, 14% active; activity change, % at 10 µM; thallium flux counter-screen; stronger effect = lower value;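 also: 0% = vehicle negative controls with stimulus buffer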
KCNQ2 inh confirm: confirmation of rat KCNQ2 potassium channel inhibitors; shares compounds with KCNQ2 block; KCNQ2-expressing cells, automated patch clamp current; calls only at 10 µM; 550 tested, 49% active; AID 588531
The depositor's hits bear a star. Unless noted, no rule for the calls is given here.

Cc1ccc(N(CC(=O)NCc2ccccc2)C(=O)CCC(=O)Nc2ccccn2)cc1C was read as KCNQ2 enhance 1.12 and KCNQ2 block inactive.
Screening COC(=O)c1ccc(N2CCN(C)CC2)c(NC(=O)c2ccc(Br)o2)c1 returned KCNQ2 enhance 2.62 and KCNQ2 block inactive.
`COc1cc2c(cc1OC)CN(C1CCCN(Cc3cc(Cl)ccc3O)C1)CC2` (stereo not drawn) gave KCNQ2 block inactive.
`COc1ccc(CNS(=O)(=O)c2c(C)[nH]c(C)c2C(=O)N2CCCC2)cc1` gave KCNQ2 block inactive.
CC[n+]1c(/C=C/c2ccc(OC(C)=O)c(OC)c2)ccc2ccccc21 was read as KCNQ2 block inactive.
`S=C(Nc1ccc2nccnc2c1)N1CCOCC1` gave KCNQ2 block inactive.
COc1ccc(C)cc1S(=O)(=O)N(CC(=O)Nc1cccc([N+](=O)[O-])c1)c1ccccc1 was read as KCNQ2 enhance 0.79 and KCNQ2 block inactive.
`Cc1ccc(-c2nn(-c3ccccc3)cc2C(=O)O)o1` gave KCNQ2 block inactive.
Screening CCc1ccc(C(=O)c2ccccc2C(=O)O)s1 returned KCNQ2 block inactive.
`O=C(N1CCN(c2ccccc2)CC1)C12CC3CC(CC(C3)C1)C2` gave KCNQ2 block inactive.
For CC(C)=CCc1c(O)cc2oc3c(CC=C(C)C)c(O)c(O)c(CC=C(C)C)c3c(=O)c2c1O the results were KCNQ2 enhance -11.9, KCNQ2 block -11.9*, KCNQ2 block conf -48.0%*, KCNQ1 spec -42.5%*, CHO parental ctr -27.5%* and KCNQ2 inh confirm inactive.
For CSCCC(NC(=O)COc1ccccc1)C(=O)OCC(=O)c1ccccc1 (stereo not drawn) the results were KCNQ2 block inactive.
`COc1ccc(-c2csc(NC(=S)NC(=O)c3ccco3)n2)cc1` gave KCNQ2 enhance 5.13 and KCNQ2 block inactive.
Screening Cc1ccc(-c2cc(C(=O)Nc3cccnc3)c3ccccc3n2)o1 returned KCNQ2 enhance -8.14, KCNQ2 block -8.14*, KCNQ2 block conf inactive, KCNQ1 spec inactive and CHO parental ctr inactive.
Screening Cc1ccc(CNCC(O)(c2ccccc2)c2ccc(F)cc2)cc1 (stereo not drawn) returned KCNQ2 block inactive.
O=C(c1ccco1)N(CCC(c1ccccc1)c1ccco1)Cc1ccccc1 (stereo not drawn) was read as KCNQ2 enhance -7.66, KCNQ2 block -7.66*, KCNQ2 block conf -26.5%*, KCNQ1 spec inactive, CHO parental ctr inactive and KCNQ2 inh confirm active.
CC(C)(CNc1ccc(C(F)(F)F)cc1[N+](=O)[O-])N1CCOCC1 was read as KCNQ2 enhance 0.8 and KCNQ2 block inactive.
`O=C(c1cccc(Cl)c1)N1CCC(=O)N(C(COCc2cccc(Cl)c2)Cc2ccccc2)CC1` (stereo not drawn) gave KCNQ2 block inactive.
Screening COC(=O)c1cccc(NC(=O)c2cc(OC)c(OC)c(OC)c2Br)c1 returned KCNQ2 block inactive.
Screening Cc1ccc(C2(O)CN(c3ccccc3)C3=[N+]2CCS3)cc1 (stereo not drawn) returned KCNQ2 block inactive.
